From PubChem
Dicer inh = inhibitors of Dicer pre-microRNA processing, primary screen, biochemical, cat-ELCCA, chemiluminescence. Endoribonuclease Dicer (Homo sapiens), Q9UPY3. cat-ELCCA pre-miR-21 Dicer processing; hits give high values. z-score at 25 µM. hit rate 6% among 47,000. AID 1347074, 2019; in the data active = z-score above about 3, passing the limit was not always enough;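 note: plate controls were vehicle for no effect and no enzyme for full effect; higher signal means more uncleaved substrate so more Dicer inhibition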
Target sequence (Q9UPY3 whole entry, looked up): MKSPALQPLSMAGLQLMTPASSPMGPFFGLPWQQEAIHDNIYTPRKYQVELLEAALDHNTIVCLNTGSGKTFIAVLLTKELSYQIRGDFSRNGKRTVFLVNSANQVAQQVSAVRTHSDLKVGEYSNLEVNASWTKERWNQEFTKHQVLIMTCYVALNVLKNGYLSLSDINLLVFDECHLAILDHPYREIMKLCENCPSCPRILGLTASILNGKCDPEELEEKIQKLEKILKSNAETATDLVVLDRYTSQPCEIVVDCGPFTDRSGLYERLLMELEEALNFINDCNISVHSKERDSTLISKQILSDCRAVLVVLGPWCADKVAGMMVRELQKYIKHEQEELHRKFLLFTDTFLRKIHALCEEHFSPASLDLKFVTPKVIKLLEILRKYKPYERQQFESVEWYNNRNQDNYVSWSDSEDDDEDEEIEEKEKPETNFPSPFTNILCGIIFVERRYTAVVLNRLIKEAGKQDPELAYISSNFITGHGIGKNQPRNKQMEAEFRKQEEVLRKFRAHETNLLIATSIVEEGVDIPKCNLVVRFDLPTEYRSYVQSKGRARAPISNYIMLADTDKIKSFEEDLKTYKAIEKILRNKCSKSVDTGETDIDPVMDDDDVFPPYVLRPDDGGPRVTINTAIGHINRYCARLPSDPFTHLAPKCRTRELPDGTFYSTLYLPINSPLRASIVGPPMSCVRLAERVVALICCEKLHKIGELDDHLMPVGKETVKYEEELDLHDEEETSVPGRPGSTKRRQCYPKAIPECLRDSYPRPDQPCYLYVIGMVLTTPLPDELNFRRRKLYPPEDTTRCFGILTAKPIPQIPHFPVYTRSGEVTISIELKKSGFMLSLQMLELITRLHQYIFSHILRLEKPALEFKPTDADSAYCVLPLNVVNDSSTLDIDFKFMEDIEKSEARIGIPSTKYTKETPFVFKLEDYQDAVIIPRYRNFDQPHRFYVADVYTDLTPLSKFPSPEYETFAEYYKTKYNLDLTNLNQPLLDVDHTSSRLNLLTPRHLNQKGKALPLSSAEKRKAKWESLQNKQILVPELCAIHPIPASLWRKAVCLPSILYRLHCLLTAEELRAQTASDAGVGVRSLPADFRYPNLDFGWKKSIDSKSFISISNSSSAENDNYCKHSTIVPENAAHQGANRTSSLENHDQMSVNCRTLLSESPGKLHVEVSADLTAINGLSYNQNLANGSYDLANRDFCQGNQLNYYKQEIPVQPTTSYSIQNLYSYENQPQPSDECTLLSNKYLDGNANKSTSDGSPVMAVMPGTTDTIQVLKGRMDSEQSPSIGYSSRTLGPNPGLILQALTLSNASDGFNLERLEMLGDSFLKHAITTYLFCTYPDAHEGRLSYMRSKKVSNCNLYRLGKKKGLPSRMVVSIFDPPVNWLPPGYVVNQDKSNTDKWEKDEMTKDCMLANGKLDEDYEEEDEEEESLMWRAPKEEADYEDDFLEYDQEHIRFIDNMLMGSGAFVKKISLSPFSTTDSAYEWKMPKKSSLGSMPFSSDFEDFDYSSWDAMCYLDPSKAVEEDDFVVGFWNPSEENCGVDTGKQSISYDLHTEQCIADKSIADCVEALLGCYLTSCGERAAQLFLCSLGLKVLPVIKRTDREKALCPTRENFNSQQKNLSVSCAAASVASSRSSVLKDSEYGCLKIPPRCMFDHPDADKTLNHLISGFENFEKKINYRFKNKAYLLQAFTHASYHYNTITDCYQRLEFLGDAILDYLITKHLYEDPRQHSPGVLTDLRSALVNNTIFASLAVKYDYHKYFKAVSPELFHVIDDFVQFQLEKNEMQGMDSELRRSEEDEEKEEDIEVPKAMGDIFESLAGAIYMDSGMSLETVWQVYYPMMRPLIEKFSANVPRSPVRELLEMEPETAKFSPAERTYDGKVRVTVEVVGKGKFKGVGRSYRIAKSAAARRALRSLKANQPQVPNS
* marks the source's active call; other numbers are inactive results. Many of the other results were omitted from the sample, so hits are more common in it than they were.

SMILES	Dicer inh
CC1=C(C(=O)OCCc2ccccc2)C(c2ccncc2)C2=C(CC(c3ccccc3)CC2=O)N1 (stereo not given)	0.72
COc1ccc(OC)c(C2C3=C(CC(C)(C)CC3=O)NC3=C2C(=O)c2ccccc23)c1 (stereo not given)	0.33
CC1(C)CC(=O)C2=C(C1)Nc1cc(C(=O)c3ccccc3)ccc1NC2c1ccccc1 (stereo not given)	-0.43
CCC(C)NC(=O)c1nn2c(c1Cl)NC(c1ccc(Cl)cc1)CC2C(F)(F)F (stereo not given)	4.9*
CCOC(=O)c1nnn(-c2nonc2N)c1-c1cccs1	-0.05
CSc1n[nH]c(=O)n1-c1ccc(OCc2ccccc2)cc1	-0.71
O=C(c1cc2n(n1)C(C(F)(F)F)CC(c1ccc(Cl)cc1)N2)N1CCOCC1 (stereo not given)	0.29
CSc1sc(-c2nc(C)cs2)c(C)c1-c1ccnc(SCc2ccc(Cl)cc2)n1	-0.73
CCOc1ccc(N2C(=O)CC(N3CCN(c4ncccn4)CC3)C2=O)cc1 (stereo not given)	-0.19
COC(=O)CC1=NN(c2nc3ccccc3[nH]2)C(=O)C1	5.3*
CN1/C(=C/C=C/c2oc3ccccc3[n+]2C)Oc2ccccc21	-0.86
COc1cccc(-c2cc(C(F)(F)F)n3nc(N)nc3n2)c1	0.15
CCNc1nc(OC)nc(Oc2ccc(=O)n(C)n2)n1	0.26
Cc1nn(-c2ccccc2)c(NC(=O)c2ccc(Cl)cc2Cl)c1Cl	-1.4
O=C(c1ccco1)c1cn(CCOc2ccccc2)c2ccccc12	-0.39
COc1ccccc1NC(=S)NNC(=O)NNC(=S)Nc1ccccc1OC	4.4*
Cc1ccc(CNCC2CCCO2)cc1 (stereo not given)	0.54
COc1cccc(OCC(O)Cn2c(CO)nc3ccccc32)c1 (stereo not given)	-0.31
c1ccc2c(c1)nc(NCc1ccc3c(c1)OCO3)n2CCN1CCOCC1	-0.44
CC12N=NCC1C(=O)N(c1cccc(Cl)c1)C2=O (stereo not given)	0.44
Cc1nc(SCC(=O)c2ccccc2)c(C#N)c(C)c1C	4.4*
O=C(Nc1cccc(C(F)(F)F)c1)/C(=C\c1cccs1)c1ccsc1	-0.51
O=C(O)CCC(=O)N1c2ccccc2NC2=C(C(=O)CC(c3ccccc3)C2)C1c1cccc(F)c1 (stereo not given)	-1.1
OCc1nc2ccccc2n1CC(O)COc1ccc(Cl)cc1 (stereo not given)	-1.9
NCC(c1ccccc1)c1c[nH]c2ccccc12 (stereo not given)	-0.35
SMILES	Dicer inh
COc1cccc(C2Nc3ccc(C)cc3-c3cc(C)nn32)c1O (stereo not given)	3*
Cc1ccc(C2OC3(C(=O)c4ccccc4C3=O)C3C(=O)N(Cc4ccccc4)C(=O)C23)cc1 (stereo not given)	-1.4
CCN(CC)c1ccc(NS(=O)(=O)c2ccccc2)cc1	4.8*
O=C1c2ccccc2C(=O)C1(Nc1ccc(Cl)c(Cl)c1)c1ccccc1	-0.91
Nc1ccc(-c2nc3ccc(-c4nc5ccccc5o4)cc3[nH]2)cc1	6.5*
N#C/C(=N\OC(=O)c1ccc(Cl)cc1)S(=O)(=O)c1ccc(Cl)cc1	-3.8
COc1ccccc1C1N=C(N)Nc2nc3ccccc3n21 (stereo not given)	34*
Cc1cc2n(n1)C(c1ccccc1F)Nc1c(C)cccc1-2 (stereo not given)	0.62
Cc1csc2sc(-c3ccnc(SCc4ccccc4)n3)c(C)c12	0.18
Cc1cc(C(=O)Oc2ccccc2NC2=NS(=O)(=O)c3ccccc32)c2ccccc2n1	0.31
CC(=O)c1cc(OCC(F)(F)F)ccc1OCC(F)(F)F	1.3
CSc1sc(C#N)c(C)c1-c1ccn(C(=O)c2ccc(Cl)cc2)n1	-0.35
Cc1onc(-c2ccccc2Cl)c1C(=O)OCC(=O)c1ccc(Br)cc1	3.9*
CC(C)(C)c1cc(-c2csc(CS(=O)(=O)C(C)(C)C)n2)cc(C(C)(C)C)c1O	-1.5
CC(=O)C(Sc1nnnn1-c1ccccc1)C(C)=O	-0.44
C(=C\c1nnnn1-c1ccccc1)/NCc1ccccc1	-0.29
Nc1nc2c(c(=O)[nH]1)C(c1ccccc1Cl)CC(=O)N2 (stereo not given)	-0.51
O=C(CSc1nc2ccccc2[nH]1)Nc1ncccn1	0.74
O=C(O)c1ccc2c(c1)C1C=CCC1C(c1ccc(Cl)cc1)N2 (stereo not given)	5.2
CC(=O)NC(Nc1ccccc1C)(C(F)(F)F)C(F)(F)F	-0.14
O=[N+]([O-])/C=C/c1c(-c2ccc3ccccc3c2)[nH]c2ccccc12	1.1
CCOc1ccc(C2C3=C(CC(C)(C)CC3=O)OC3=C2C(=O)CC(C)(C)C3)cc1	0.37
Cc1ccc(C2CC(C(F)(F)F)n3ncc(C(=O)N4CCCCC4)c3N2)cc1 (stereo not given)	3*
CCCc1[nH]nc2c1C(c1ccccc1F)C(C#N)=C(N)O2 (stereo not given)	-1.6
